# KKLEB cytotox: cytotoxicity in KKLEB CF airway cells, primary screen, cytotoxicity control for CF NF-kB inhibitor project, cell-based, uHTS, fluorescence assay plates; AID 602141, 2011; 360,000 tested, 0.36% active; activity change (cytotoxicity), % at 5 µM; KKLEB CF airway cells viability, ATPlite luminescence, overnight; hits give low values; cells stimulated with P. aeruginosa culture filtrate;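 active means corrected activity change at or below -50% at 5 µM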
# Peg3 prom inh: Peg3 promoter-driven luciferase inhibitors, primary screen, cell-based, HeLa, luciferase luminescence. 360,000 tested, 1.7% active. inhibition, % at 20 µM. HeLa PEG-Prom luciferase reporter, overnight. AID 588405, 2011;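 active means inhibition of at least 50% at 20 µM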
# HIF-2a inh: HIF-2a reporter inhibitors, primary screen, luminescence, 786-0 RCC cells; 786-0 RCC cells HIF-2a reporter, luciferase luminescence, overnight; inhibition, % at 18.8 µM; 360,000 tested, 0.72% active; AID 624352, 2012;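 active means inhibition of the luminescence signal of 40% or more relative to plate controls, in a single-dose primary screen at 18.75 µM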
# TRPM1 prom inh: inhibitors of MITF-dependent TRPM1 promoter reporter, primary screen, cell-based, SK-MEL-5, single point, luciferase | 330,000 tested, 0.83% active | AID 488899, 2010 | SK-MEL-5 TRPM1 promoter luciferase, 24 h | inhibition, % at 12.5 µM;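 active means mean inhibition across replicates of 60% or more, whatever share of single replicates reaches that level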
# CF NFkB inh: inhibitors of PAF-induced NF-kB signaling, primary screen, cell-based, GFP fluorescence, uHTS | KKLEB NF-kB-GFP reporter, GFP fluorescence overnight | inhibition, % at 5 µM | 360,000 tested, 0.86% active | AID 588850, 2011;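 active means at least 50% inhibition at 5 µM, scaled per plate between neutral and stimulator controls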;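 further: PAF is a Pseudomonas aeruginosa culture filtrate used as stimulus; plate controls were PAF-stimulated DMSO wells for no effect and unstimulated DMSO wells for full effect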
# Shn3 3UTR inh: reduction of Shn3 3'UTR firefly luciferase signal, primary screen, Schnurri-3 inhibitor project, cell-based, Clone20 osteoblasts, set 2; 360,000 tested, 0.52% active; Clone20 osteoblast Shn3 3'UTR firefly luciferase, 24 h; inhibition, % at 12.5 µM;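 active means mean inhibition of at least 75% with every replicate also reaching 75%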;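 further: 0% = median of neutral control wells and 100% = pilot-screen positive control compound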
# CF NFkB inh conf: inhibitors of PAF-induced NF-kB signaling, retest, confirmation, cell-based, GFP fluorescence, single concentration; inhibition, % at 5 µM; shares compounds with CF NFkB inh; 1,300 tested, 64% active; KKLEB CF airway cells, overnight; in the data active means inhibition above about 40%;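 further: stimulus PAF is a Pseudomonas aeruginosa filtrate and not platelet activating factor; plate controls were DMSO wells with stimulus for no effect and unstimulated DMSO wells for full effect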
# * marks the source's active call; other numbers are inactive results; · = no result shown. Most compounds without a hit are left out; they make up all but 2.7% or so of the library.
SMILES,KKLEB cytotox,Peg3 prom inh,HIF-2a inh,TRPM1 prom inh,CF NFkB inh,Shn3 3UTR inh,CF NFkB inh conf
CCCCNc1cc(C(=O)O)cc(S(N)(=O)=O)c1Oc1ccccc1,24,4,24,-5,62*,-9,1
COc1cc(CCc2ccccc2)c(C(=O)O)c(O)c1C/C=C(/C)CCC=C(C)C,-19,57*,-1,-4,60*,1,71*
Cc1ccc2c(c1)C(=O)C(=O)N2Cc1ccc(C(F)(F)F)cc1,-18,3,-13,11,55*,-1,72*
CCOc1ccccc1OCC(=O)OCC(=O)c1c(C)[nH]c2ccccc12,10,-23,3,7,-1,-18,·
CC(C)CCN(C(=O)C1CSC2(C)CCC(=O)N12)c1c(N)n(Cc2ccccc2)c(=O)[nH]c1=O (centres undefined),-1,5,14,7,29,-6,·
O=[N+]([O-])c1ccccc1S(=O)(=O)Nc1cccc(S(=O)(=O)N2CCCC2)c1,3,13,1,0,-12,18,·
Oc1ccc(Nc2ncnc3scc(-c4ccccc4)c23)cc1,-16,15,24,13,61*,-14,78*
O=C1OC(Nc2nc(-c3ccc(F)cc3)cs2)c2ccccc21 (centres undefined),-2,42,-69,-8,53*,49,71*
CCCCCCCCC1CC(C(=O)Nc2ccccc2)C(=O)O1 (centres undefined),7,20,17,-30,-4,-6,·
CCN(CCNC(=O)C1CCN(Cc2nc(-c3ccc(Cl)cc3)oc2C)CC1)c1ccccc1,-14,39,-13,1,20,14,·
Cc1ccccc1NC(=O)Cc1nc(COC(=O)c2ccc(NC(N)=O)cc2)cs1,12,4,20,-3,7,-7,·
O=C(Nc1cccc(Cl)c1N1CCCC1)c1ccc([N+](=O)[O-])o1,-3,10,7,23,10,-30,·
COC(=O)C1=C(C)NC(C)=C(C(=O)OCC(C)C)C1c1ccccc1[N+](=O)[O-] (centres undefined),-1,33,25,19,83*,53,58*
Cc1cnc(C=O)c2cccc([N+](=O)[O-])c12,-38,19,15,·,83*,3,65*
CN(c1ccc(F)cc1)S(=O)(=O)c1ccc(Cl)c(C(=O)NCc2ccco2)c1,3,-6,4,8,-1,10,·
Cc1ccc(C(=O)c2cnc3ccccc3c2-c2ccccc2)cc1,-17,19,17,-8,70*,25,38
CC(=NNC(=O)c1ccncc1)c1ccccc1Cl,21,-10,-13,-10,0,7,·
COc1cc(NC(=O)c2cc3cccc(OC)c3o2)cc(C(=O)Nc2cccc(C(F)(F)F)c2)c1,-27,41,6,51,62*,50,70*
CSC(=NS(=O)(=O)c1ccc(N)cc1)NS(=O)(=O)c1cccs1,4,26,8,-3,2,-27,·
Cc1ccc(Nc2nc3nonc3[nH]c2=O)cc1Cl,-35,1,-145,-7,52*,-36,81*
COCOc1ccc(/C=C/C(=O)c2c(O)cc(OCOC)cc2OCOC)cc1,-20,15,-11,·,52*,-14,-16
O=C(CCN1N=C(c2ccccc2)CCC1=O)NCC1CCCO1 (centres undefined),16,-2,9,0,-8,1,·
Cc1c2cnn(-c3ccccc3)c(=O)c2c(C)n1CCCC(=O)NCCN1CCN(C)CC1,-2,0,9,10,5,-15,·
